Laboratory results taken from PubChem BioAssay (EPA / NIEHS).
Activity calls are given as the source filed them. Rule for the calls: active = hit-call score of the fitted dose curve at least 0.9, where 1 is the maximum; inactive = score below 0.9.

How the values were obtained:
[1] = ATG_CRE_CIS: Attagene CIS-FACTORIAL HepG2 Assay for human cAMP Responsive Element (CRE) binding protein 3 (AID 2282926); conditions: HepG2 CRE cis-reporter, Attagene multiplexed mRNA; actives raise or lower the signal
In short: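 Human liver HepG2, transient MRTU transfection, 24 h compound exposure. Total RNA → oligo(dT) RT → PCR → 6-FAM primer extension → HpaI cut → CE. Activity called both directions vs DMSO.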

[2] = molecular target: CCAAT/enhancer-binding protein beta (Homo sapiens) (UniProt P17676); test: ATG_C_EBP_CIS: Attagene CIS-FACTORIAL HepG2 Assay for human CCAAT/Enhancer Binding Protein (C/EBP) beta (AID 2282927); conditions: HepG2 Attagene cis-factorial transcription factor reporter; actives raise or lower the signal
In short: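 Following a 24 h incubation with test chemical, transfected HepG2 cells yielded RNA whose reporter transcripts were quantified by RT-PCR and fluorescent capillary electrophoresis, with DMSO serving as baseline for bidirectional fitting.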

[3] = ATG_CMV_CIS: Attagene CIS-FACTORIAL HepG2 Assay for human CMV (Internal Marker) (AID 2282928); conditions: HepG2 CMV promoter reporter, transcription factor profiling; actives raise or lower the signal;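 note: endpoint acts as a background internal control marker rather than a target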
In short: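 HepG2 cells transiently transfected with multiple cis-regulated reporter units; 24 h compound exposure. Reporter mRNA quantified by RT-PCR, 6-FAM primer-extension labeling, HpaI digestion and capillary electrophoresis; bidirectional fitting against DMSO baseline.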

[4] = ATG_DR4_LXR_CIS: Attagene CIS-FACTORIAL HepG2 Assay for human Liver X Receptor (LXR), DR4 submotif (AID 2282929); conditions: HepG2 Attagene DR4 cis-reporter, mRNA transcription; actives raise or lower the signal
In short: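 Cells were transfected with multiple reporter transcription units, exposed to chemicals for 24 hours, then lysed for RNA. Reporter mRNA induction was measured by RT-PCR with capillary electrophoresis detection and fitted in both directions relative to DMSO.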

[5] = molecular target: Aryl hydrocarbon receptor (Homo sapiens) (UniProt P35869); test: ATG_Ahr_CIS: Attagene CIS-FACTORIAL HepG2 Assay for human Aryl Hydrocarbon Receptor (Ahr) (AID 2282930); conditions: HepG2 AhR cis-factorial reporter transcription; actives raise or lower the signal
In short: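 Values derive from bidirectional fitting against DMSO negative control. Underlying signal: cis-element reporter mRNA in transiently transfected HepG2, harvested 24 h post-dose and measured by RT-PCR plus capillary electrophoresis.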

[6] = ATG_AP_2_CIS: Attagene CIS-FACTORIAL HepG2 Assay for human Activator Protein 2 (AP-2) (AID 2282932); conditions: HepG2 AP-2 cis-reporter, Attagene transcription factor profiling; actives raise or lower the signal
In short: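 HepG2 cells were transiently transfected with multiple cis-promoter reporter transcription units and dosed for 24 h. Reporter mRNA was measured by RT-PCR with capillary electrophoresis fluorescence; bidirectional fits relative to DMSO baseline.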

[7] = ATG_BRE_CIS: Attagene CIS-FACTORIAL HepG2 Assay for human Bone Morphogenetic Protein (BMP) Response Element (BRE) (AID 2282933); conditions: HepG2 BMP response element reporter, Attagene transcription factor profiling; actives raise or lower the signal
In short: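 Read-out: reporter mRNA induction quantified by RT-PCR and capillary electrophoresis after 24 h chemical exposure of transfected HepG2 cells. Endogenous factor activity on the BMP response element; gain or loss fitted against DMSO baseline.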

[8] = molecular target: Retinoic acid receptor alpha (Homo sapiens) (UniProt P10276); test: ATG_DR5_RAR_CIS: Attagene CIS-FACTORIAL HepG2 Assay for human Retinoic Acid Receptor Alpha (RARE), DR5 submotif (AID 2282934); conditions: HepG2 Attagene cis-factorial RARE DR5 reporter, mRNA; actives raise or lower the signal
In short: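 Endpoint fitted in both directions relative to DMSO as negative control. It reflects DR5 cis-element reporter mRNA induction in transiently transfected HepG2 cells, measured 24 h after dosing through RT-PCR and fluorescent capillary electrophoresis.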

[9] = molecular target: Transcription factor E2F1 (Homo sapiens) (UniProt Q01094); test: ATG_E2F_CIS: Attagene CIS-FACTORIAL HepG2 Assay for human E2F Transcription Factor 1 (AID 2282935); conditions: HepG2 Attagene cis-reporter, E2F reporter RNA transcripts; actives raise or lower the signal
In short: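 HepG2 cells transiently transfected with multiplexed cis-element reporter units, dosed for 24 h. Reporter mRNA measured by RT-PCR, 6-FAM primer-extension labeling, HpaI digestion and capillary electrophoresis; bidirectional fit versus DMSO baseline.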

[10] = ATG_E_Box_CIS: Attagene CIS-FACTORIAL HepG2 Assay for human Enhancer Box (E-box) (AID 2282936); conditions: HepG2 E-box cis-reporter transcription, actives raise or lower the signal
In short: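 HepG2 cells transiently transfected with multiplexed cis-element reporter units sensing endogenous transcription factor activity; 24 h compound exposure. Reporter mRNA measured by RT-PCR, 6-FAM primer extension, HpaI digestion and capillary electrophoresis; bidirectional fit versus DMSO.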

[11] = ATG_M_61_CIS: Attagene CIS-FACTORIAL HepG2 Assay for M61 Transcription Factor (Internal Marker) (AID 2282937); conditions: HepG2 Attagene CIS-FACTORIAL M61 internal marker reporter; actives raise or lower the signal
In short: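 Cells were transfected with reporter units under cis-regulatory promoters, treated with chemicals for 24 h, then lysed for RNA. Reporter transcripts were quantified by RT-PCR and capillary electrophoresis, and activity was fitted bidirectionally against DMSO.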

[12] = ATG_EGR_CIS: Attagene CIS-FACTORIAL HepG2 Assay for human Early Growth Response 1 (EGR1) (AID 2282938); conditions: HepG2 Attagene CIS-FACTORIAL EGR reporter mRNA; actives raise or lower the signal
In short: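 Endogenous TF activity in HepG2 liver cells was gauged through cis-promoter reporter constructs transiently transfected. After 24 h dosing, reporter mRNA was quantified by RT-PCR and capillary electrophoresis, and curves fitted in both directions versus DMSO.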

[13] = ATG_M_19_CIS: Attagene CIS-FACTORIAL HepG2 Assay for M19 Transcription Factor (Internal Marker) (AID 2282939); conditions: HepG2 Attagene CIS-FACTORIAL M19 internal marker reporter; actives raise or lower the signal
In short: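 Readout: fluorescent reporter-transcript fragments by capillary electrophoresis after RT-PCR. Human HepG2 liver cells carried transfected MRTU constructs reporting endogenous transcription-factor activity; exposure 24 h. Gain or loss of signal fitted relative to DMSO.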

[14] = ATG_Ets_CIS: Attagene CIS-FACTORIAL HepG2 Assay for human Erythroblast Transformation Specific (ETS) (AID 2282941); conditions: HepG2 ETS cis-reporter transcription, actives raise or lower the signal
In short: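 HepG2 cells transiently transfected with cis-promoter reporter transcription units were dosed for 24 h; reporter mRNA was measured by RT-PCR, 6-FAM primer extension, HpaI digestion and capillary electrophoresis, with bidirectional fitting against DMSO baseline.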

[15] = molecular target: Hepatocyte nuclear factor 3-beta (Homo sapiens) (UniProt Q9Y261); test: ATG_FoxA2_CIS: Attagene CIS-FACTORIAL HepG2 Assay for human Forkhead box A2 (FOXA2) (AID 2282942); conditions: HepG2 cis-reporter transcription factor activity, 24 h; actives raise or lower the signal
In short: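 Endogenous transcription factor activity was read in HepG2 cells carrying transiently transfected cis-promoter reporter units. After 24 h dosing, reporter mRNA was quantified by RT-PCR and capillary electrophoresis, and values fitted bidirectionally versus DMSO.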

[16] = ATG_FoxO_CIS: Attagene CIS-FACTORIAL HepG2 Assay for human Forkhead box O (FoxO) (AID 2282943); conditions: HepG2 Attagene cis-reporter, FoxO element, mRNA; actives raise or lower the signal
In short: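 Values reflect reporter mRNA induction or loss in HepG2 cells 24 h post-dosing, fitted bidirectionally with DMSO as negative control and baseline. Detection used RT-PCR and fluorescence capillary electrophoresis.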

[17] = ATG_GATA_CIS: Attagene CIS-FACTORIAL HepG2 Assay for human GATA Binding Protein (AID 2282944); conditions: HepG2 GATA cis-element reporter, Attagene multiplex mRNA; actives raise or lower the signal
In short: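 Read-out: fluorescent reporter mRNA fragments resolved by capillary electrophoresis after RT-PCR. Human liver HepG2 cells carried transiently transfected cis-regulated reporter constructs; chemicals incubated 24 h; gain or loss of signal fitted relative to DMSO.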

[18] = ATG_GLI_CIS: Attagene CIS-FACTORIAL HepG2 Assay for human Zinc Finger Protein GLI1 (AID 2282945); conditions: HepG2, Attagene cis-factorial reporter mRNA, GLI element; actives raise or lower the signal
In short: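 HepG2 cells transiently transfected with cis-promoter multiplexed reporter units report endogenous transcription factor activity. After 24 h chemical exposure, reporter mRNA was quantified by RT-PCR, 6-FAM labelling, HpaI digestion and capillary electrophoresis, with bidirectional fitting against DMSO.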

[19] = ATG_AP_1_CIS: Attagene CIS-FACTORIAL HepG2 Assay for human Activator Protein 1 (AP-1) (AID 2282931); conditions: HepG2 Attagene cis-factorial AP-1 reporter mRNA; actives raise or lower the signal
In short: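 Endogenous transcription-factor activity in human HepG2 liver cells is read through a cis-promoter reporter transcript, sampled 24 h after dosing. Detection uses RT-PCR with capillary electrophoresis; values come from bidirectional fitting relative to DMSO.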

Measured: AC50

Hepatocyte nuclear factor 3-beta (Homo sapiens), sequence (Q9Y261 whole entry, looked up): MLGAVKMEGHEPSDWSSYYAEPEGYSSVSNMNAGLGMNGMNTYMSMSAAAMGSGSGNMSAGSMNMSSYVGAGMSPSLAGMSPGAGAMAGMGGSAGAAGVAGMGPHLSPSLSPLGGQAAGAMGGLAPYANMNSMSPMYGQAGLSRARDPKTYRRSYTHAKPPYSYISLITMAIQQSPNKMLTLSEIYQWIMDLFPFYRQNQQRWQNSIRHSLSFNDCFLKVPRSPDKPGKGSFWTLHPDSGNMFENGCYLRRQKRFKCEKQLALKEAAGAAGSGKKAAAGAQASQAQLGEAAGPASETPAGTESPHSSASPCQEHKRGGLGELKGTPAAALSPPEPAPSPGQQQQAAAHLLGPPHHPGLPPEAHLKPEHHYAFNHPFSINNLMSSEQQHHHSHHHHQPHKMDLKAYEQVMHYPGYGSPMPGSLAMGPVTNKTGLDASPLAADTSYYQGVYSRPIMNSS
Transcription factor E2F1 (Homo sapiens), sequence (Q01094 whole entry, looked up): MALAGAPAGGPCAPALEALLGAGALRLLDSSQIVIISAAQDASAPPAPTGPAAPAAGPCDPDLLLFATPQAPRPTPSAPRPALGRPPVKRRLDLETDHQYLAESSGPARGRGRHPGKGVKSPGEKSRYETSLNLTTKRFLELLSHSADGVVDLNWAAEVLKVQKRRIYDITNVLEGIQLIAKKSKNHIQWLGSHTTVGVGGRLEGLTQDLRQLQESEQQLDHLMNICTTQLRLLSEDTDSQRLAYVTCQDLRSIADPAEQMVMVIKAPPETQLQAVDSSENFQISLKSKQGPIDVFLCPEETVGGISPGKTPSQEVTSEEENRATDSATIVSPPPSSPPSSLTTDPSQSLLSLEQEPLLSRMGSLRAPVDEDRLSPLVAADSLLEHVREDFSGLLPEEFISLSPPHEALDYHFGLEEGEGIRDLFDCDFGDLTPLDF
CCAAT/enhancer-binding protein beta (Homo sapiens), sequence (P17676 whole entry, looked up): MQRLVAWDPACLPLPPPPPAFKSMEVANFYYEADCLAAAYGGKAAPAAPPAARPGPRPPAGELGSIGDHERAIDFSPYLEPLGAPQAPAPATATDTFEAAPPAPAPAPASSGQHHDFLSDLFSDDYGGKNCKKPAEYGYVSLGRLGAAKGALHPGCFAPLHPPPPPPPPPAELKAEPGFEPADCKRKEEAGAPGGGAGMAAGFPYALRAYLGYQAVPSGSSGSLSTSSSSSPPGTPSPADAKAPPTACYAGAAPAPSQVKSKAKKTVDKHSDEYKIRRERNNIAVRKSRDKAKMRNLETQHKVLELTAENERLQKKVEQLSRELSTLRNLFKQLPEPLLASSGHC
Aryl hydrocarbon receptor (Homo sapiens), sequence (P35869 whole entry, looked up): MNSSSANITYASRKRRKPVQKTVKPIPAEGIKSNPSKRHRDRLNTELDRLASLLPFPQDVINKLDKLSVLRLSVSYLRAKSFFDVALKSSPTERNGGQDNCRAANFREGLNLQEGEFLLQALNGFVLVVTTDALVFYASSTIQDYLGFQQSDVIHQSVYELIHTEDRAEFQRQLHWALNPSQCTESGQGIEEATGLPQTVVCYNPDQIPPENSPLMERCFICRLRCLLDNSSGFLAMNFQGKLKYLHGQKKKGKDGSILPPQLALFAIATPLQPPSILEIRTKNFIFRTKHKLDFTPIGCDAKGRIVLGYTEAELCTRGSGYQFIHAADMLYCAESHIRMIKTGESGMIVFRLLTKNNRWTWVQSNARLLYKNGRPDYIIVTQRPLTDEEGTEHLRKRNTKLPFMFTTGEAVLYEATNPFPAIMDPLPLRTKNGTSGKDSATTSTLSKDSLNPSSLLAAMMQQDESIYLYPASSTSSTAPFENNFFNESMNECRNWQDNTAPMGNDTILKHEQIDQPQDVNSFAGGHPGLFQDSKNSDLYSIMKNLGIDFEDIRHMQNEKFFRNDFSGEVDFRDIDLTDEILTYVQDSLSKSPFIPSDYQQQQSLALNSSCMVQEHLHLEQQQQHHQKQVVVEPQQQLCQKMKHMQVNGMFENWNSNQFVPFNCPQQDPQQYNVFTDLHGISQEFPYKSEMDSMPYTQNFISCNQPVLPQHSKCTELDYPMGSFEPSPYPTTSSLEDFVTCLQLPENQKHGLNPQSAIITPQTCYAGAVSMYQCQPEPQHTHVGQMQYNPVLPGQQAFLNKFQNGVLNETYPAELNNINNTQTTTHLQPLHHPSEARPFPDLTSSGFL
Retinoic acid receptor alpha (Homo sapiens), sequence (P10276 whole entry, looked up): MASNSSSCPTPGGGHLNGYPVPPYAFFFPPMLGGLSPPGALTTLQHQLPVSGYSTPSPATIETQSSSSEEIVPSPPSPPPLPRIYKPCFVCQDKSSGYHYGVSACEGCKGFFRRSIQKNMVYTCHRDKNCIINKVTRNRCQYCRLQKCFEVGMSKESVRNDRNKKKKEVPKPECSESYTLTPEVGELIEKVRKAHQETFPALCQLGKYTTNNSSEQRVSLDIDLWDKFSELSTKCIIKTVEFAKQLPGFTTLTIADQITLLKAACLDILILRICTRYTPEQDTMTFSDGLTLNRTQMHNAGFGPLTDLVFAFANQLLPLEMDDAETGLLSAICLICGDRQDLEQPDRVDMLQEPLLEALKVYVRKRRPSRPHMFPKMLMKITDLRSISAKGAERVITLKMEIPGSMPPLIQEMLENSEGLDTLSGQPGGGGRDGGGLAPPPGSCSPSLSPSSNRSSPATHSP

CCCCCCC(O)CCCCCCCCCCC(=O)O (stereo not drawn)
inactive: [1] | [2] | [3] | [4] | [5] | [6] | [7] | [8] | [9] | [10] | [11] | [12] | [13] | [14] | [15] | [16] | [17] | [18]

COCCOC(=O)c1ccccc1C(=O)OCCOC
inactive: [1] | [2] | [3] | [4] | [5] | [19] | [7] | [8] | [9] | [10] | [11] | [12] | [13] | [15] | [16] | [18]

CS(=O)(=O)c1ccc(C2=C(c3ccccc3)C(=O)OC2)cc1
inactive: [1] | [2] | [3] | [4] | [19] | [7] | [8] | [9] | [10] | [11] | [12] | [13] | [14] | [15] | [16] | [17] | [18]
active: [5] 0.0408 µM

COc1ccc(CCC(C)=O)cc1
inactive: [1] | [2] | [3] | [4] | [5] | [6] | [7] | [8] | [9] | [10] | [11] | [12] | [13] | [14] | [15] | [16] | [17] | [18]

Clc1ccc(C(c2ccccc2Cl)C(Cl)Cl)cc1 (stereo not drawn)
inactive: [1] | [2] | [7] | [8] | [9] | [10] | [11] | [12] | [15] | [17]
active: [3] 100 µM | [4] 25.2 µM | [5] 65.6 µM | [19] 100 µM | [13] 100 µM | [16] 69.8 µM | [18] 53.7 µM

CCCCCC(C)=O
inactive: [1] | [2] | [3] | [4] | [5] | [19] | [7] | [8] | [9] | [10] | [11] | [12] | [13] | [14] | [15] | [16] | [17] | [18]

COc1cc(CCC(C)=O)ccc1O
inactive: [1] | [2] | [3] | [4] | [5] | [19] | [7] | [8] | [9] | [10] | [11] | [12] | [13] | [14] | [15] | [16] | [17] | [18]
